# Measurements: the supplement of paper PMC6555819
# Key:
# Assay in all cases: PBM binding z-score (relative to random genomic background probes); higher = stronger binding; sequences stand for … in GC…GCGATTGACAGCGTAGAATGAAGG
# [1] = system: FXR:RXRa (NR concentration 270 nM, RXRa partner concentration 90 nM)
# Procedure, shortened: (§1)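 Each nuclear receptor dimer, without ligand, was incubated for 1 h on custom Agilent 4×180K protein-binding microarrays. Binding was detected with antibodies against each partner (one per run), and scanned fluorescence was regression-normalized. The binding z-scores are referenced to random human genomic background probes.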
# [2] = system: LXRa:RXRa (NR concentration 270 nM, RXRa partner concentration 90 nM)
# Procedure, shortened: as §1
# [3] = system: LXRa homodimer (NR concentration 270 nM)
# Procedure, shortened: as §1
# [4] = system: LXRb:RXRa (NR concentration 270 nM, RXRa partner concentration 90 nM)
# Procedure, shortened: as §1
# [5] = system: LXRb homodimer (NR concentration 270 nM)
# Procedure, shortened: as §1
# [6] = system: PPARa:RXRa (NR concentration 270 nM, RXRa partner concentration 90 nM)
# Procedure, shortened: as §1
# [7] = system: PPARg:RXRa (NR concentration 180 nM, RXRa partner concentration 90 nM)
# Procedure, shortened: as §1
# [8] = system: PPARg:RXRa 270nM:90nM, anti-RXR (NR concentration 270 nM, RXRa partner concentration 90 nM)
# Procedure, shortened: as §1
# [9] = system: PPARg:RXRa 30nM:10nM, anti-RXR (NR concentration 30 nM, RXRa partner concentration 10 nM)
# Procedure, shortened: as §1
# [10] = system: PPARg:RXRa 90nM:30nM, anti-RXR (NR concentration 90 nM, RXRa partner concentration 30 nM)
# Procedure, shortened: as §1
# [11] = system: PPARg:RXRa DBDmut IVT, anti-RXR (DBD mutation: RXRa K156A/R161A, NR concentration 270 nM, RXRa partner concentration 90 nM)
# Procedure, shortened: as §1
# [12] = system: PPARg:RXRa IVT, anti-PPARg (NR concentration 270 nM, RXRa partner concentration 90 nM)
# Procedure, shortened: as §1
# [13] = system: PPARg DBDmut:RXRa IVT, anti-PPARg (DBD mutation: PPARg1 K132A/R137A, NR concentration 270 nM, RXRa partner concentration 90 nM)
# Procedure, shortened: as §1
# [14] = system: PPARg DBDmut IVT, anti-PPARg (DBD mutation: PPARg1 K132A/R137A, NR concentration 270 nM)
# Procedure, shortened: as §1
# [15] = system: PPARg homodimer (NR concentration 180 nM)
# Procedure, shortened: as §1
# [16] = system: PXR:RXRa (NR concentration 270 nM, RXRa partner concentration 90 nM)
# Procedure, shortened: as §1
# [17] = system: PXR homodimer (NR concentration 270 nM)
# Procedure, shortened: as §1
# [18] = system: RARa:RXR (NR concentration 270 nM, RXRa partner concentration 90 nM)
# Procedure, shortened: as §1
# [19] = system: RARa homodimer (NR concentration 270 nM)
# Procedure, shortened: as §1
# [20] = system: RARb:RXRa (NR concentration 270 nM, RXRa partner concentration 90 nM)
# Procedure, shortened: as §1
Sequence,PBM binding z-score [1],PBM binding z-score [2],PBM binding z-score [3],PBM binding z-score [4],PBM binding z-score [5],PBM binding z-score [6],PBM binding z-score [7],PBM binding z-score [8],PBM binding z-score [9],PBM binding z-score [10],PBM binding z-score [11],PBM binding z-score [12],PBM binding z-score [13],PBM binding z-score [14],PBM binding z-score [15],PBM binding z-score [16],PBM binding z-score [17],PBM binding z-score [18],PBM binding z-score [19],PBM binding z-score [20]
CAAACTAGGTCAAAGGCCAAAGTCGAGCCAACCA,5.15,3.93,0.637,3.08,-0.153,6.63,11.3,9.98,9.75,10.9,7.91,8.52,1.47,0.202,1.73,2.9,0.159,4.68,0.255,4.31
ACTATTAGGTGACTTAGGGCAACCGATACGACGC,0.616,0.424,0.428,0.142,0.261,1.27,1.85,1.34,0.448,0.872,4.96,3.9,1.48,0.993,0.861,0.146,0.0513,0.9,1,1.31
ATCTCTAGGTAAGACTCAGCTCAGTGAAGAACGC,0.197,0.324,0.483,-0.157,0.984,-0.198,0.0541,-0.171,0.317,0.109,1.68,1.02,0.287,1.14,0.51,-0.0635,0.232,-0.0237,0.868,-0.0169
GCTATCAGGCCATTTGGGTCACTCAATGACGGGC,0.309,0.382,-0.0509,0.286,0.109,1.73,0.893,0.805,-0.227,0.276,2.06,2.59,-0.109,-0.362,0.448,1.01,0.354,1.2,-0.0153,1.87
CCAGACAGGTGGGAAGGTAACTCAGCCTCGATTA,-0.208,-0.246,0.289,0.0174,-0.794,0.0187,0.131,-0.544,-0.249,-0.529,-0.289,-0.383,-0.344,-0.717,0.689,-0.359,0.0826,-0.164,0.496,-0.0117
ATCTCTAGATAACCAAGTTCAGTGAATGCCGAAC,0.0637,0.348,0.591,0.348,0.0515,-0.00769,0.236,-0.141,0.124,-0.0247,-0.316,0.0781,0.627,0.782,0.44,1.1,1.09,0.424,0.885,0.556
CCCAGCAGGCCAGGGTCACTCAAGCATTTCGCTT,2.03,1.48,-0.513,1.61,-0.79,2.8,0.0881,0.885,-1.03,0.0104,-0.567,0.512,-1.55,-1.26,0.406,2.46,-0.562,3.22,-0.754,2.62
ATCGAAAGGTTGTGAGGTGAGTATACAGAAAGGC,0.714,0.605,-0.189,0.771,0.139,1.68,0.892,0.732,0.508,0.523,-0.125,0.638,0.845,0.495,0.431,0.336,0.498,1.15,0.35,1.45
CCTCGGATGACAACAGGAGGTCAGAGCTGCCAGA,0.859,1.83,1.84,1.53,-0.0301,1.91,0.547,0.588,-0.476,0.0996,-0.191,-0.245,0.202,-0.797,1.63,1.72,0.385,2.22,1.58,2.02
AGAATGAGGTTAAGAACAGGGAAACAGAATACAT,2.13,1.7,0.291,1.87,0.264,3.18,2.15,2.05,0.811,1.34,2.35,2.23,1.48,0.955,0.811,1.13,0.635,1.61,0.514,1.87
CCTTTCGGGTCACGAGGTTATAGCACGACGAGCG,6.94,4.87,0.634,4.2,0.882,6.42,7.34,6.75,2.96,5.52,3.85,5.47,3.53,2.42,2.82,4.93,0.795,6.44,0.862,4.99
CAAACTAGGTCAAGGTAAAAGTCGGTTTGTGCCA,3.54,2.52,0.259,1.97,0.356,4.86,8.27,7.09,4.93,6.9,8.78,8.76,1.41,0.73,1.61,1.54,-0.0973,2.24,0.604,4.42
AATACAGGGTCATCGTAGGCCAGGGTACGCACAG,7.02,6.11,2.59,4.52,1.33,5.71,6.91,6.06,2.54,4.9,2.56,4.25,1.78,1.18,4.25,4.84,0.528,5.17,1.22,4.32
TAGCCTAGGTCATGGCCCAGTATACCACGCGAAC,4.7,3.85,0.774,2.64,-0.293,4.33,4.27,3.99,1.14,2.95,1.98,4.42,0.172,-0.0252,3.1,1.91,-0.224,3.53,0.397,4.01
